The sample as a whole holds a higher share of hits than the screen did.
G9a inh: G9a (human) methyltransferase inhibition | Q96KQ7 | G9a H3K9 monomethylation, AlphaScreen, 2 h | Potency, µM (titrated, usually from 102 µM), hits mostly inhibitors | hit rate 8.8% among 350,000 | AID 504332; further: nearly all actives have a fitted effect of over 75% in size
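Step 1: enzyme (final 20 nM) with compound, 15 min RT. Step 2: substrate peptide 500 nM and SAM 20 uM, 2 h RT. Step 3: anti-H3K9me1 antibody and AlphaScreen beads, 10 min, then plate read.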
12-LOX inh: inhibitors of human 12S-lipoxygenase ALOX12; hit rate 1.1% among 580,000; AID 1671190; Potency, µM (titrated, usually from 108 µM), actives largely listed as inhibitors; P18054; purified 12hLO, xylenol orange hydroperoxide absorbance
Target sequence (P18054 whole entry, looked up): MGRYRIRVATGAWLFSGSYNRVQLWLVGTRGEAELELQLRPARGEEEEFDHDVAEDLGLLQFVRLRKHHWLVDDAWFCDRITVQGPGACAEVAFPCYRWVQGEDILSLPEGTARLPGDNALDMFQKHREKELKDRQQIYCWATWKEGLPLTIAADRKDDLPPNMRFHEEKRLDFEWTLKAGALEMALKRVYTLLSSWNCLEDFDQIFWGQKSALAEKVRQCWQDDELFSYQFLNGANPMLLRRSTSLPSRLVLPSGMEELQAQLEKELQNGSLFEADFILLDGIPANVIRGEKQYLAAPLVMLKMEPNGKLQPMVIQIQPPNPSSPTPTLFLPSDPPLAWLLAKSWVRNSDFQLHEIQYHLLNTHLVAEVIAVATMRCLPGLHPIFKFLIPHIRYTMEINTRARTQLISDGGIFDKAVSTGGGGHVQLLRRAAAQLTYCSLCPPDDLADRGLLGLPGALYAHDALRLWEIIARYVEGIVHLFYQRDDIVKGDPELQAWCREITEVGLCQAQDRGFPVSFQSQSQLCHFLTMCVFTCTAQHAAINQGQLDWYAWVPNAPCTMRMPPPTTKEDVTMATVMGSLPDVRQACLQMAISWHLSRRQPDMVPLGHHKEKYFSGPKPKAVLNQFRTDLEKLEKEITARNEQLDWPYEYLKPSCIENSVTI
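Hydroperoxide product was detected by ferrous iron/xylenol orange as the 573 to 405 nm absorbance ratio. Arachidonic acid at 40 uM (final) was turned over for 30 min at room temperature by 150 nM human 12hLO, pH 7.0 Hepes buffer, after 15 min compound preincubation.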
VDR inh: inhibitors of human vitamin D receptor. Potency, µM, most hits filed as inhibitors. VDR-SRC2-3 peptide fluorescence polarization, 2 h. P11473. hit rate 0.93% among 400,000
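Inhibition of the VDR/SRC2-3 peptide interaction is quantified by fluorescence polarization. Compounds (23 nl, pintool) incubate with the reagents for 2 hours at ambient room temperature.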
GRP78 ERSR act: inducers of ER stress response in human glioma cells. U87-MG GRP78 promoter luciferase reporter, 16 h. AID 602332. hit rate 0.02% among 420,000. Potency, µM, actives largely listed as activators; further: series mostly up to about 76 µM; nearly all actives have a fitted effect of over 35% in size
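Stably transfected U87-MG glioma cells carrying a GRP78-based luciferase sensor; 16 h compound incubation. Luminescence end-point read 10 min after Bright-Glo addition at room temperature.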
Sfp inh: blocks B. subtilis Sfp PPTase activity | Q9F4F7 | Biochemical Sfp PPTase activity, qHTS | Potency, µM, usual class: inhibitors | hit rate 3.5% among 310,000;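 further: the enzyme is Sfp with the accession as filed and its product quenches rhodamine fluorescence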
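Fluorescence-quenching assay with 15 nM Sfp, 5 uM rhodamine-CoA and 12.5 uM BHQ-2-labelled ybbR peptide in pH 7.6 Hepes/MgCl2 buffer. Enzyme was pre-incubated with compound for 15 min at room temperature. Rate was taken from the 30-min fluorescence change (525/598 nm).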
Numbers stand for hits; . = inactive; ? = inconclusive; / = no result shown; ! = not confirmed by another sample; [ ] = remark or other dose. The call rests on the fitted dose curve; in most records, active means well fitted curve in the direction sought with a large enough effect; inconclusive means small, poorly fitted or top-dose-only effect, or another doubt; inactive means no such curve, though single readings can be large; an effect the other way counts as inactive or inconclusive.

SMILES	G9a inh	12-LOX inh	VDR inh	GRP78 ERSR act	Sfp inh
CC[C@H]1CN2CC[C@H]1C[C@@H]2CNS(=O)(=O)c1ccc(C)cc1	/	.	/	/	/
CCCCn1c(O)c(C(C)=Nc2ccc(C(=O)O)cc2)c(=O)[nH]c1=O	45µM	?	.	.	.
O=c1[nH]c(=S)n(CCC2=CCCCC2)c(O)c1/C=N/Nc1ccccc1	?	35.5µM	?	.	?
Cc1ccc(N2C(=O)NC(=O)C3(Cc4cc(C)ccc4N(C)C3)C2=O)c(C)c1 (stereo not drawn)	/	.	/	/	/
Cc1cccc(N2C(=O)/C(=C/N3CCN(C(=O)c4ccco4)CC3)C(=O)NC2=S)c1	?	?	.	.	?
COc1ccc(CN2CCN(C(=O)Cc3ccccc3)CC2)c(OC)c1	20µM	.	.	.	.
Cc1[nH]c2ccc(OC(F)(F)F)cc2c1CCNCc1cccc([N+](=O)[O-])c1	50µM	?	.	.	.
CC/C(=C(\c1ccc(O)cc1)c1ccc(OCCN(C)C)cc1)c1ccccc1	?	?	.	.	40µM
COc1c(O)c2c(=O)cc(OC)c3c4c(OC)cc(=O)c5c(O)c(OC)c(C[C@@H](C)OC(=O)c6ccccc6)c(c(c1C[C@@H](C)OC(=O)Oc1ccc(O)cc1)c23)c54	?	.[6.33 µM]	50µM	.	.
O=C(Cc1ccccc1)N1CCN(Cc2cccc(Br)c2)CC1	/	.	.	.	50µM
Cc1ccc(NC(=O)c2cn(C)c3ccccc23)c2cccnc12	/	.	/	/	/
COc1ccc(OCC#CCN2CCNCC2)cc1	8.91µM	?	.	.	?
O=C(Nc1ccc2c(c1)OCCO2)N1[C@H]2CC[C@@H]1c1cncnc1C2	/	.	/	/	/
C=CCN(C)C(=O)[C@H]1CN2CCC1C[C@@H]2Cn1cc(-c2ccc(C(C)(C)C)cc2)nn1 (stereo partly drawn)	/	.	/	/	/
CN1C(=O)C(C2(O)C(=O)N(Cc3ccccc3)c3cc([N+](=O)[O-])ccc32)c2ccccc21 (stereo not drawn)	/	.	/	/	/
CCOC(=O)c1c(-n2c(C)cc(C=C3C(=O)NC(=S)NC3=O)c2C)sc2c1CCCC2	?	/	?	?	18µM
CCOC(=O)c1sc(/N=C/c2c(O)n(-c3ccccc3)c(=O)[nH]c2=O)c(C#N)c1C	?	.	?	.	50.1µM
C[N+](C)(C)CC#CCOC(=O)Nc1cccc(Cl)c1	.[12.7 µM]	.	50µM!	.	.
CCCCC/C=C\C/C=C\CCCCCCCC(=O)NCCCC(=O)O	/	/	.	/	.
O=C1CO[C@H]2CN(Cc3ncc[nH]3)C[C@H]2N1Cc1ccncc1	/	.	/	/	/
Cc1sc2ccccc2c1CC1=NCCN1	11.2µM	?	.	.	.
COc1ccc2c(c1)[nH]c1c(C)nccc12	13µM!	.	.	.	.
CCN(CC)c1ccc(N=Cc2c(O)[nH]c(=O)[nH]c2=O)cc1	?	.	79.4µM	.	.
COc1cccc(C2SCC(=O)Nc3c2c(C)nn3C)c1OC (stereo not drawn)	/	.	/	/	/
CN1C(=O)C(=Cc2ccccc2OCc2ccc(C(=O)O)cc2)C(=O)N(C)C1=O	?	.	?	.	.
SMILES	G9a inh	12-LOX inh	VDR inh	GRP78 ERSR act	Sfp inh
Cc1ccc(C(=O)Nc2scc(-c3ccccc3)c2C(=O)O)cc1	/	.	.	.	/
CC[C@H]1CN2CC[C@H]1C[C@@H]2CNC(=O)c1cccc(F)c1	/	.	/	/	/
COc1ccc(NC(=S)NC(NC(=O)CF)C(Cl)(Cl)Cl)c([N+](=O)[O-])c1 (stereo not drawn)	10µM	.	.	.	.
O=C(NCCc1cnc2ccccn12)C1CC2(CCNCC2)CN1 (stereo not drawn)	/	.	/	/	/
COc1ccc(OCC#CCN2CCCCCC2)cc1	3.98µM	.	.	.	?
O=C1NC(=O)C2(Cc3ccccc3N3CCCC32)C(=O)N1c1ccc(Cl)cc1 (stereo not drawn)	20µM	?	.	.	.
COc1cccc(NC(=O)c2ccc[n+](C)c2)c1	40µM	?	.	.	.
Cc1ccccc1C(=O)Nc1sc2c(c1C(=O)O)CCC(C(C)(C)C)C2 (stereo not drawn)	10µM	.	.	.	/
Cc1nc(-c2ccccc2)cc([C@H]2CN3CC[C@H]2C[C@@H]3CN(Cc2ccco2)Cc2ccco2)n1	/	.	/	/	/
COc1ccc(CNC[C@H]2C[C@@H]3CCN2C[C@@H]3c2cc(-c3cccs3)nn2C)cc1	/	.	/	/	/
CC(=O)Nc1c2sscc-2n(C)c1=O	.[12.7 µM]	.	40µM	.	?
COc1ccc(Br)cc1CN1CCN(C(=O)Cc2ccccc2)CC1	22µM	?	.	.	?
CC1OC(C[N+](C)(C)C)CC1O (stereo not drawn)	.	.	.	.	/
CCN1CCN(Cc2ccc(OC(F)(F)F)cc2)CC1	.[12.7 µM]	?	.	.	.
Cc1ccc(C(=O)NC[C@H]2C[C@@H]3CCN2C[C@@H]3c2cc(-c3ccccc3Br)nc(C)n2)cc1	/	.	/	/	/
S=c1[nH]nc(C2CC2)n1Cc1ccco1	2.5µM	?	.	.	.
CN1C(=O)C(=Cc2ccccc2OCc2ccccc2Cl)C(=O)N(C)C1=O	.	?	?	.	50µM
CCCCC1(C2CCCC2)Cc2cc(OCCCC(=O)O)c(Cl)c(Cl)c2C1=O (stereo not drawn)	/	.	40µM	?	.
CN1CC(C(=O)c2ccc(Cl)cc2)C(c2ccccc2)C1 (stereo not drawn)	45µM	?	.	.	.
CCN(CC)C(=O)c1ccc(NC(=S)NCCOC)cc1	/	.	/	/	/
Cc1cc2ccccc2n1CCNC(=O)COc1ccccc1	50µM	?	?	.	.
CCN(CC)c1ccc(N=Cc2c(O)n(-c3ccccc3)c(=O)[nH]c2=O)cc1	?	?	.	.	50.1µM
COc1ccc(NC(=O)NC[C@H]2C[C@@H]3CCN2C[C@@H]3c2cc(-c3ccccc3Br)nc(C)n2)cc1	/	35µM	/	/	/
CCOc1cc2c(cc1OCC)-n1cccc1C(c1ccccc1F)NC2 (stereo not drawn)	?	.	.	.	.
CC(C)(C)C(=O)Cn1c(NCCCl)nc2ccccc21	40µM	.	.	.	.
SMILES	G9a inh	12-LOX inh	VDR inh	GRP78 ERSR act	Sfp inh
CN1CCN(c2ccc([N+](=O)[O-])c(NCC3CCCO3)c2)CC1 (stereo not drawn)	28µM	.	.	.	.
Cc1cccc(N2C(=O)NC(=O)/C(=C/c3ccc(N4CCOCC4)cc3)C2=O)c1	?	.	.	.	50.1µM
COc1cc2c(cc1OC)C(C(=O)N1CCC3(CC1)OCCO3)C(c1ccccc1F)N(C)C2=O (stereo not drawn)	0.79µM	.	.	.	.
COC(=O)Cn1cc(C=C2C(=O)NC(=O)NC2=O)c2ccccc21	?	.	.	.	?
Cc1ncc2c(n1)C[C@@H]1CC[C@H]2N1C(=O)Nc1ccc(C)c(F)c1	/	.	/	/	/
C=CCNC(=O)C(C)OC(=O)c1cn(C)c2ccccc12 (stereo not drawn)	/	.	/	/	/
COc1ccccc1CC(=O)N1CCN(CCc2ccccc2)CC1	.	.	.	.	.

Compound activity (PubChem)
